# Test results as given in PubChem BioAssay (NCI).
# About 79,000 compounds went through this panel and 15% of them were active in at least one assay; those are over-represented in the sample as a whole. Values without a mark were called inactive. Calls of active or inactive are those of the source. Rule as the data show it: active = growth inhibition above about 70%; inactive = the rest.
# Assay: NCI Yeast Anticancer Drug Screen. Data for the bub3 strain (AID 167)
# Settings: S. cerevisiae bub3 mutant strain, at 50.0 µM, active compounds read high
# Method in brief: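 In this screen, a yeast mutant lacking normal mitotic checkpoint function is challenged with compound. Relative growth versus vehicle gives the inhibition value.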
row,Structure (SMILES),growth inhibition
1,S=C(S)NN1CCOCC1,96% (active)
2,COc1cc2c3c(cccc3c1)C(=O)N(CCN(C)C)C2=O,-34%
3,COC(=O)C1=C(C)NC(C)=C(C(=O)OCCCN2CCC(c3ccccc3)(c3ccccc3)CC2)C1c1cccc([N+](=O)[O-])c1 (stereo not given),97% (active)
4,c1ccc2c(c1)Oc1cccc3cccc-2c13,56.4%
5,CN(C)CCOc1ccc2c(c1)C/C(=C/c1ncc([N+](=O)[O-])n1C)C2=O,72.9% (active)
6,Cc1ccc(CCC2=CCCc3c2ccc2ccccc32)cc1,33.8%
7,CNC(=O)OCc1c(COC(=O)NC)c(-c2ccc(Cl)c(Cl)c2)n2c1CCC2,55.6%
8,Clc1ccccc1C1OC1c1ccccc1Cl (stereo not given),41.6%
9,O=[N+]([O-])c1cc(CCl)ccc1CCl,99.4% (active)
10,O=C1C=CC(=O)c2c(O)c(Nc3ccc(OC(F)(F)F)cc3)c(Cl)c(O)c21,82.2% (active)
11,S=c1[nH]nc(Nc2ccc(Cl)cc2)s1,88.8% (active)
12,Cn1ccnc1Oc1ccc(Cl)cc1,38.1%
13,BrCc1cccc2ccc3cccc(CBr)c3c12,65%
14,O=C1c2ccccc2-c2nc3ccccc3nc21,-14.2%
15,CCCCCCCCCCCCCCCCCCNC,87.1% (active)
16,Oc1ccc(NCn2c(=S)sc3ccccc32)cc1,73.2% (active)
17,O=C1C2CC[C@@H]3C(=O)C(Cl)(Cl)[C@@H]3CCC2C1(Cl)Cl (stereo not given in full),70.8% (active)
18,CC[n+]1ccc2c(C)c3[nH]c4ccc(O)cc4c3c(C)c2c1,5.2%
19,Cc1ccc(-n2cc(-c3ccc(Cl)cc3)c(C#N)c2N)cc1,61.6%
20,CC(=O)[O][Bi]([c]1ccccc1)[c]1ccccc1,83.2% (active)

row,Structure (SMILES),growth inhibition
1,CC1=C(SCCO)C(=O)c2ccccc2C1=O,81.2% (active)
2,C/C(=N\O)C1CC2C=C(C#N)C1N(Cc1ccccc1)C2 (stereo not given),10.7%
3,CC(Br)C(=O)c1ccc2cc(Br)c3ccccc3c2c1 (stereo not given),58%
4,Nc1nc(-c2cccnc2)cc(-c2cc(-c3cccnc3)nc(N)n2)n1,6.3%
5,CC(C)=CC(=O)O[C@@H]1CC(C)(C)CC2C3=CCC4[C@]56CC[C@](O)(OC5)C(C)(C)C6CC[C@@]4(C)C3(C)CC[C@]21C(=O)O (stereo not given in full),81.3% (active)
6,CCC(C)COC(=O)c1ccc(N=Cc2ccc(C=Nc3ccc(C(=O)OCC(C)CC)cc3)cc2)cc1 (stereo not given),62.1%
7,Oc1cccc2c(Cl)ccnc12,92.8% (active)
8,O=C(O)c1cccc(-c2c3ccc(=O)cc-3oc3cc(O)ccc23)c1,62.9%
9,CN(CCc1ccccn1)c1ccc2c(c1)Cc1ccccc1-2,18.4%
10,Cc1cc(S(=O)(=O)/N=C(/NN)NNc2cccc(C(F)(F)F)n2)c(S)cc1Cl,-17.4%
11,O=C1C2C(C(=O)N1c1ccc(OCc3ccccc3)cc1)C1c3ccccc3C2C2CCCCN21 (stereo not given),83.3% (active)
12,Nc1ccccc1CC(O)C(=O)O (stereo not given),83.8% (active)
13,O=C(O)C1CCCCC1c1c2ccc(=O)c(O)c-2oc2c(O)c(O)ccc12 (stereo not given),87.2% (active)
14,Cc1ccc2ccc(O)cc2c1,86.7% (active)
15,O=C1C(=O)c2ccccc2C=C1[N+](=O)[O-],8.85%
16,COC(=O)c1ccc(NCC2=CC(=O)C=CC2=O)cc1O,91.1% (active)
17,C(CCSC1=NCCN1)CSC1=NCCN1 (tested in a mixture with another compound),99% (active)
18,N#Cc1c(N)[nH]c2ccc(Sc3ccccc3)cc12,52.4%
19,CCNc1nnc(CSc2nc(-c3ccccc3)c(-c3ccccc3)[nH]2)s1,85.2% (active)
20,CC[C@@]1(O)C(=O)OCc2c1cc1n(c2=O)Cc2cc3c(N)cccc3nc2-1,-0.65%
